Screening results as filed in PubChem BioAssay.
ADAM17 inh: inhibits human ADAM17; AID 720648; P78536; inhibition, % at 6.95 µM; recombinant ADAM17, EDANS/DABCYL FRET peptide cleavage; 0.83% of 370,000 active;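 active means inhibition above the mean of compounds lying between control limits plus 3 SD, set per campaign, cut at about 8.5% in these data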;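 further: 0% = DMSO-only wells as the low control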
Target sequence (P78536 215-824 limits assumed): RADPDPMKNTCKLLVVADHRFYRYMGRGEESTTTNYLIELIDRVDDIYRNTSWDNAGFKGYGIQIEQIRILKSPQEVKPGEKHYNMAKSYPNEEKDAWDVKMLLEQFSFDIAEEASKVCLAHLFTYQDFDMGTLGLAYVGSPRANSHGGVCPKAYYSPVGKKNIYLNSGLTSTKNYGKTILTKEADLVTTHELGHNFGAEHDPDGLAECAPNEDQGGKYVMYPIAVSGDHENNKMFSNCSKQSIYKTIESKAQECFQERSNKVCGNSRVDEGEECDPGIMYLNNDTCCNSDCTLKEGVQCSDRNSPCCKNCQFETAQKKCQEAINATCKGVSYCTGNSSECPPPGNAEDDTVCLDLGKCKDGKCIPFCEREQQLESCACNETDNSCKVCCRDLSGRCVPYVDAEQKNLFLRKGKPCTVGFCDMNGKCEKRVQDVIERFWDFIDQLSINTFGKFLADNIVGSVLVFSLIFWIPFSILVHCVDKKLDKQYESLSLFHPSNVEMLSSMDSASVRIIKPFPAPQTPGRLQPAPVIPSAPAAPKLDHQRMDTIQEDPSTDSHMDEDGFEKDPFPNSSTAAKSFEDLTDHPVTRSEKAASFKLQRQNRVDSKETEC
NPR2 activator: GC-B (human) receptor activation; activation, % at 10 µM; 0.11% of 370,000 active; HEK293-GC-B cells, CNP EC30, cGMP TR-FRET; 0% at EC30 CNP, 100% saturating CNP; P20594;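 active means activation at 10 µM reaching about 35% in either raw or pattern-adjusted values, limit read from the data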
NPR1 activator: GC-A (human) enzyme activation; HEK293 GC-A cells, cGMP TR-FRET, EC30 ANP; 0% at EC30 ANP, 100% saturating ANP; activation, % at 10 µM; 0.14% of 370,000 active; in the data active means activation above about 40%
ADAM10 inh: ADAM10 inhibition, QFRET primary screen; O14672; recombinant ADAM10, EDANS/DABCYL FRET peptide cleavage, 3 h; inhibition, % at 7 µM; 0.62% of 370,000 active;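 active means inhibition above a per-campaign cutoff equal to the mean of compounds falling between control-based bounds plus 3 SD, cut at about 20% in these data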;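 further: 0% = DMSO wells while the 100% control is not disclosed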
FAS TE block: FAS thioesterase (human) inhibition; P49327; inhibition, % at 15 µM; recombinant FAS-TE, OMFH fluorogenic substrate, fluorescence endpoint; AID 602261; 0.67% of 360,000 active;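 active means compounds whose normalised, plate-corrected inhibition of enzyme fluorescence in the single-dose primary screen is 50% or more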;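 further: 0% = DMSO with enzyme and 100% = substrate without enzyme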
FAS-TE inh conf: FAS thioesterase (human) inhibition, confirmation; recombinant FAS-TE, OMFH fluorogenic substrate, fluorescence; inhibition, % at 15 µM; 45% of 2,300 active; shares compounds with FAS TE block;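 active means compounds inhibiting the enzyme by at least 50% at 15 µM in any one of the replicates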;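 further: 0% = enzyme with DMSO only and 100% = wells lacking enzyme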
ADAM10 confirm: human ADAM10 inhibition, confirmation; shares compounds with ADAM10 inh; ADAM10 QFRET peptide cleavage, EDANS fluorescence; inhibition, % at 6.95 µM; 1% of 2,100 active;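 active means inhibition above about 20% chosen separately for each screening run, limit read from the data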;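 further: 0% = DMSO wells and 100% = marimastat wells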
ADAM17 ctr: counter-screen for ADAM10 exosite inhibitors: inhibitors of human ADAM17; shares compounds with ADAM10 inh; ADAM17 QFRET peptide cleavage, EDANS fluorescence; inhibition, % at 6.95 µM; 0.5% of 2,100 active;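 active means mean triplicate inhibition above the solvent-only control wells' mean plus 3 SD, cut at about 12% in these data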;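 further: 0% = DMSO wells and 100% = marimastat wells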
ADAM10 counter: inhibits human ADAM10 in ADAM17 exosite counter-screen; inhibition, % at 6.95 µM; shares compounds with ADAM17 inh; 47% of 2,900 active; recombinant ADAM10, EDANS/DABCYL FRET peptide cleavage, 3 h;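 active means mean inhibition over the triplicate runs exceeds the activity threshold set in the earlier primary screen, cut at about 20% in these data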;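 further: 0% = DMSO wells and 100% = marimastat wells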
ADAM17 confirm: confirmation of inhibitors of human ADAM17. inhibition, % at 6.95 µM. shares compounds with ADAM17 inh. 65% of 2,900 active. AID 743257. recombinant ADAM17, EDANS/DABCYL QFRET peptide cleavage;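 active means mean inhibition across replicates above the hit cutoff set in the primary screen, cut at about 8.5% in these data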;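 further: 0% = DMSO wells and 100% = marimastat wells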
An asterisk follows results filed as active; / = no result shown. The list is not random: actives were taken first. Their share in the collection is about 2%.

SMILES | ADAM17 inh | NPR2 activator | NPR1 activator | ADAM10 inh | FAS TE block | FAS-TE inh conf | ADAM10 counter | ADAM17 confirm | others
CC1CCc2c(C(=O)Oc3cccc(-n4cnnn4)c3)csc2C1 (centres undefined) | 8.8* | -4 | -5 | 19 | 85* | 56* | 15 | 11*
Cc1ccc2c(=O)n3c(nc2c1)C(Cc1ccccc1)NC(=O)c1cc(Cl)ccc1-3 (centres undefined) | -2 | -2 | -7 | 0 | / | / | / | /
O=C(CNc1cc(S(=O)(=O)N2CCCC2)ccc1OCC(F)(F)F)Nc1cccc(C(F)(F)F)c1 | 11* | -1 | 1 | 26* | 64* | 18 | 41* | 17* | ADAM10 confirm=3;ADAM17 ctr=0
O=C(/C=C/c1cccc([N+](=O)[O-])c1)NCCSCc1cccc(Cl)c1 | 13* | -5 | -3 | 19 | 58* | 66* | 22* | 12*
CC(C)C[C@H](NC(=O)c1nc[nH]c1C(=O)NC1CCN(C(=O)OC(C)(C)C)CC1)C(=O)OCc1ccccc1 | 16* | 12 | 0 | 37* | 58* | 61* | 29* | 16* | ADAM10 confirm=9;ADAM17 ctr=3
C[C@@]12C(=O)Nc3ccccc3C(=O)N1[C@H]1c3cc(Br)ccc3OC[C@@H]1[C@@H]2c1ccccc1 | 8.6* | -3 | -6 | 19 | 92* | 47* | 20* | 11*
C#CCNC(=O)C[C@@H]1C(=O)N(CC=C)C2=CCCCC[C@]21C(=O)OC | 0 | -3 | 1 | -4 | / | / | / | /
CC(C)(C)OC(=O)NCCCC[C@H](NC(=O)c1nc[nH]c1C(=O)NC1CCN(C(=O)OC(C)(C)C)CC1)C(=O)OC(C)(C)C | 8.9* | 10 | 0 | 17 | 84* | 59* | -10 | 3
Cc1ccc(NC(=O)COC(=O)c2c(-c3ccccc3)noc2C)cc1 | 4 | 0 | -2 | -9 | 19 | / | / | /
CC(C)(C)OC(=O)NCc1cc(F)ccc1/C=C/S(=O)(=O)NC1CCCC1 | 4 | -3 | 0 | 5 | / | / | / | /
Cc1ccc(CN2CCCCC(NC(=O)c3c(F)cccc3F)C2=O)cc1 (centres undefined) | -1 | 0 | 1 | 0 | / | / | / | /
Cc1ccc(NC(=S)NNC(=O)CSc2nc3ccccc3c(=O)n2-c2ccc(Cl)cc2)cc1 | 5 | -3 | -1 | 15 | / | / | / | /
Cc1ccc(C(C(=O)NCc2ccccc2)N(Cc2cccs2)C(=O)c2ccc3c(c2)OCCO3)cc1 (centres undefined) | 10* | 1 | -4 | 15 | 51* | 32 | 14 | 11*
CCOC(=O)[C@H]1[C@H]2COc3ccc(C)cc3[C@@H]2N2C(=O)c3cc(Br)ccc3NC(=O)[C@@]12C | 9.5* | -1 | -6 | 10 | 57* | 26 | 49* | 17*
COC(=O)CSc1nnc(-c2cccs2)o1 | 0 | 5 | -1 | -5 | / | / | / | /
COc1cc2c(cc1OC)C(=O)N1[C@H]3c4cc(Cl)ccc4OC[C@@H]3[C@H](c3ccccc3)[C@]1(C)C(=O)N2 | 12* | -6 | -8 | 29* | 86* | 40 | 34* | 19* | ADAM10 confirm=16;ADAM17 ctr=5
O=C(NC(Nc1ncc(S(=O)(=O)c2ccc([N+](=O)[O-])cc2)s1)(C(F)(F)F)C(F)(F)F)c1ccc(Cl)cc1 | 12* | 12 | 5 | 7 | 61* | 44* | 41* | 17*
CC(c1ccccc1)n1c(SCC(=O)N2CC(=O)Nc3ccccc32)nc2ccccc2c1=O (centres undefined) | 8.9* | -16 | -27 | 15 | 56* | 27 | 37* | 16*
C[C@@H]1CN([C@H](C)CO)C(=O)c2cc(NC(=O)Nc3ccc(F)cc3)ccc2O[C@@H](C)CCCCO[C@H]1CN(C)S(=O)(=O)c1ccc(Cl)cc1 | 13* | 4 | 2 | 32* | 69* | 35 | 34* | 17* | ADAM10 confirm=9;ADAM17 ctr=4
Cc1ccc(S(=O)(=O)N(C(=O)c2ccncc2)c2ccc(OC(=O)c3ccncc3)c3ccccc23)cc1 | 8.9* | -9 | -29 | 2 | 57* | 5 | 37* | 19*
CN1C(=O)C[C@@](C#N)(C(=O)N2CCOCC2)[C@H]1c1ccccc1 | -3 | 7 | 3 | 0 | / | / | / | /
NC(=O)CCCn1c(C(=O)c2ccc(Cl)cc2)c2ccc([N+](=O)[O-])cc2[n+]1[O-] | -5 | -5 | -2 | -1 | 0 | / | / | /
Cc1cc(NC(=O)COC(=O)c2cc([N+](=O)[O-])ccc2N2CCOCC2)ccc1Br | 8.7* | -2 | -2 | 16 | 79* | 80* | 46* | 19*
COC(=O)Nc1cc([N+](=O)[O-])ccc1OC | 3 | 2 | 0 | 3 | -12 | / | / | /
COc1cccc(C(O)c2nc(-c3cccc(C(F)(F)F)c3)cs2)c1 (centres undefined) | 5 | -2 | -4 | 19 | 25 | / | / | /
SMILES | ADAM17 inh | NPR2 activator | NPR1 activator | ADAM10 inh | FAS TE block | FAS-TE inh conf | ADAM10 counter | ADAM17 confirm | others
O=C(NCc1ccc(C(=O)N2CCCN(Cc3ccccc3)CC2)cc1)c1cccc(Br)c1 | 1 | 0 | -1 | -2 | / | / | / | /
O=C(CSc1nc2ccccc2c(=O)n1-c1ccc(F)c(Cl)c1)Nc1cccc(S(=O)(=O)N2CCOCC2)c1 | 10* | 8 | 1 | 20* | 78* | 24 | 30* | 20* | ADAM10 confirm=8;ADAM17 ctr=2
COc1ccc(C2c3[nH]c4ccccc4c3C[C@H]3C(=O)N(C4CCN(Cc5ccccc5)CC4)CC(=O)N23)c(OC)c1 (some centres undefined) | 5 | 4 | 0 | 16 | 16 | / | / | /
Cc1cccc(CNC(=O)NC2CCCCN(Cc3cccc(Cl)c3)C2=O)c1 (centres undefined) | 2 | 3 | -4 | -4 | / | / | / | /
COP(=O)(CC(=O)C(Cc1ccccc1)NC(=O)OC(C)(C)C)OC (centres undefined) | -5 | -2 | 4 | -3 | / | / | / | /
C/C=C/C(=O)N1CCC(C(=O)NC2CCCc3ccccc32)CC1 (centres undefined) | -1 | -1 | 3 | 3 | / | / | / | /
